Measured values: PubChem BioAssay AID624330 (Southern Research Specialized Biocontainment Screening …, 2012)
Hit rate of the full screen: of about 340,000 compounds, about 2,100 (0.62%) were called active.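 The calls were made as follows: active = first-screen hits whose inhibition reached a set limit at any dose in the follow-up dose series; inconclusive = inhibition above the set first-screen limit but never retested; inactive = the rest.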 Only a sample is shown. Entries with a potency or affinity are not part of this list.

molecular target: Rac GTPase-activating protein 1 (Homo sapiens) (UniProt Q9H0H5); test: blockers of MgcRacGAP-driven Rac1 GTP hydrolysis – biochemical, ADP Hunter fluorescence, primary and confirmatory, confirmation (AID 624330); conditions: MgcRacGAP-stimulated Rac1 GTP hydrolysis, at 30 µM, active compounds read high, GST-tagged Rac1 F28L mutant substrate;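 also: fluorescence reports GDP produced by GAP-driven GTP hydrolysis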
Sequence (Q9H0H5 whole entry, looked up): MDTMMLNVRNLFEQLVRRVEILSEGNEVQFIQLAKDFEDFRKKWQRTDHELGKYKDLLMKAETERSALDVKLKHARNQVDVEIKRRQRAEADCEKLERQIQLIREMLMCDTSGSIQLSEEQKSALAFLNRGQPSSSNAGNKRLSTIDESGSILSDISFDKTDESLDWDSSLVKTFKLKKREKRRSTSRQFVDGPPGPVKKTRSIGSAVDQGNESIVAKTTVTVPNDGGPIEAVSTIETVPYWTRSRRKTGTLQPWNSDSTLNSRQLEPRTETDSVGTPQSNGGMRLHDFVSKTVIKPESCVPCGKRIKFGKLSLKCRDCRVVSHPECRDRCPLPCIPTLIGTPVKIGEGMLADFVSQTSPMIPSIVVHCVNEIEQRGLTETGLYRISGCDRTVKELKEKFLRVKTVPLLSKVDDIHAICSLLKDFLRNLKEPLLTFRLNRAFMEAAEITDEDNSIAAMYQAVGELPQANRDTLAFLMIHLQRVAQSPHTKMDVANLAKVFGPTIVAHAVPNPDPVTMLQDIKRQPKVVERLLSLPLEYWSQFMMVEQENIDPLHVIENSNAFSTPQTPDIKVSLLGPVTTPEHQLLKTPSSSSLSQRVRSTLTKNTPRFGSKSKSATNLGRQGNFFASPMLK

inhibition, inactive:
COc1ccccc1NC(=O)COc1cccc2c1CCNC2=O 5.13%
O=S(=O)(NCC(c1ccc2c(c1)OCO2)N1CCOCC1)c1ccc(Br)cc1 (stereo not drawn) 5.07%
CCCOC(=O)c1cc(-c2ccc(/C=C3/C(=O)N(C)C(=O)C(C#N)=C3C)o2)ccc1Cl 13.4%
CC1=C(C#N)C(=O)NC(=O)/C1=C/c1ccc(-c2ccc(S(N)(=O)=O)cc2)o1 25.6%
COC(=O)c1ccccc1NC(=O)C/C(C)=N/NC(=O)Cc1ccc(Cl)cc1 4.76%
CC(=O)N1CCc2cc(S(=O)(=O)CCC(=O)N(C)c3cc(C)ccc3C)ccc21 2.95%
COc1ccc(Cn2c(-c3ccc(OC)c(O)c3)nc3ccccc32)cc1O 11.2%
COc1ccc(CNc2ccc(C(=O)O)cc2)cc1 5.05%
Cc1ccc(NCc2cccnc2)cc1 9.95%
COc1ccc(NC(=S)NCc2cccnc2)cc1 2.3%
COc1ccc(CNc2ccc(Br)cc2)cc1 9.45%
O=C(O)c1ccc(C(=O)O)c(C(=O)c2ccc(NC(=O)c3ccccc3)cc2)c1 8.04%
O=C(O)C1(P(=O)(c2ccc(Cl)cc2)c2ccc(Cl)cc2)CCCC1 10.3%
Cn1cc2ccc(N)cc2n1 6.58%
Cc1ccc2cc(N)ccc2n1 10.9%
CC(C)(C)C(=O)N1CCC2CC1c1cc(Cl)ccc12 (stereo not drawn) 9.89%
CCN(CC)S(=O)(=O)c1ccc(N/N=C/c2cccnc2)nc1 2.22%
CCN(CC)S(=O)(=O)c1ccc(N/N=C/c2cc(OC)c(OC)cc2OC)nc1 4.42%
CCOc1cccc(/C=N/Nc2ccc(S(=O)(=O)N(CC)CC)cn2)c1O 2.17%
CCN(CC)S(=O)(=O)c1ccc(N/N=C/c2cc(OC)ccc2O)nc1 5.07%
CN(CC(=O)Nc1cccc(F)c1)C(=O)Cc1ccsc1 8.14%
Cc1cc(C)c2nc(NC(=O)C3CSC4(C)CCC(=O)N34)sc2c1 (stereo not drawn) 5.06%
CC1=C(C(=O)OC(C)C)C(c2ccc(Br)s2)NC(=O)N1 (stereo not drawn) 1.12%
O=C(NCC(c1cccnc1)N1CCOCC1)C1CCCCC1 (stereo not drawn) 0.64%
COC(=O)c1ccc(OC)c(CN2CCCN(Cc3ccc(F)cc3)S2(=O)=O)c1 6.78%
Cc1cccc(C)c1-n1cccc1/C=C1\SC(=S)N(c2cccc(C(=O)O)c2)C1=O -1.38%
O=C(O)CN1C(=O)/C(=C/c2ccc(SCc3ccccc3)o2)SC1=S 41%
O=C(NCC(c1ccco1)N1CCCC1)c1cccc(NS(=O)(=O)c2ccccc2)c1 (stereo not drawn) 7.02%
COc1ccc(C2=NN(Cc3ccccc3)C3C(=O)NC(=O)C23)cc1 (stereo not drawn) 1.11%
CC(=O)C1=C(O)C(=O)N(Cc2ccccc2)C1c1ccc(N(C)C)cc1 (stereo not drawn) 5.08%
O=C(N/C(=C/c1ccccc1)C(=O)N1CCCCCC1)c1ccccc1 4.23%
O=C(N/C(=C/c1ccccc1)C(=O)N1CCCCC1)c1ccccc1 7.71%
Cc1cc(C)c2[nH]c(=O)c(CN(CC3CCCO3)S(=O)(=O)c3ccc4c(c3)OCCO4)cc2c1 (stereo not drawn) -7.75%
O=C1C2C3C=CC(C3)C2C(=O)N1Nc1c(Cl)cc(Cl)cc1Cl (stereo not drawn) -1.67%
CCN(C(=O)CSc1nnc(-c2ccccc2Cl)n1C1CCCC1)C1CCS(=O)(=O)C1 (stereo not drawn) 10.2%
C=CCn1c(SCC(=O)NC2(C#N)CCCCC2)nnc1-c1ccncc1 -2.35%
CN1CCN(CCC(=O)Nc2ccc3c(c2)OCO3)CC1 9.52%
CC1CCCC(C)N1S(=O)(=O)c1ccc(NC(=O)CNCC2CCCO2)cc1 (stereo not drawn) 13.2%
COc1ccc(N2CCN(CC(=O)Nc3ccc(C)cc3)CC2)cc1 6.34%
CCN1CCN(CCC(=O)Nc2ccc3c(c2)OCO3)CC1 -5.95%
O=C(CNCC1CCCO1)Nc1ccccc1N1CCCCCC1 (stereo not drawn) 15.5%
O=C(CN1CCOCC1)Nc1cccc(S(=O)(=O)N2CCCCCC2)c1 4.7%
COc1ccc(NC(=O)c2ccc(NC(=O)CN3CCN(c4ccccc4)CC3)cc2)cc1 -2.48%
COc1ccc(S(=O)(=O)N2CCN(CC(=O)Nc3cccc(OC)c3)CC2)cc1 -0.54%
CC1(C)CC(=O)C=C(NCCN2CCN(C(=S)Nc3ccccc3)CC2)C1 7.52%
Cc1ccc(NS(=O)(=O)c2ccc3c(c2)NC(=O)C(C)C(=O)N3)c(Br)c1 (stereo not drawn) -1.09%
Cc1onc(-c2ccccc2)c1C(=O)c1c[nH]c(C(=O)NCc2ccccn2)c1 3.33%
c1ccc(NN(Cc2ccccn2)c2ccccc2)cc1 -6.65%
O=C(CCC(=O)c1cccs1)Nc1ncccc1O 11.4%
CCOC(CCNC(=O)c1cn(CC(C)C)c(=O)c2c1c1ccccc1n2C)OCC 17.2%
CC(=O)Nc1cccc(Oc2cc(C#N)c(C#N)cc2N2CCCCCC2)c1 5.07%
O=C(CN1CCN(c2ccccc2)CC1)Nc1ccc2c(c1)OCCO2 0.3%
CC1CCCCN1CC(=O)Nc1ccc2c(c1)OCO2 (stereo not drawn) 31%
CC1CCCCN1CC(=O)Nc1ccc(Oc2ccccc2)cc1 (stereo not drawn) 9.36%
O=C(CNCc1ccccc1Cl)Nc1ccc2c(c1)OCCO2 29.9%
O=C(CN1CCN(c2ccc(F)cc2)CC1)Nc1ccc2c(c1)OCCO2 9.33%
O=C(CNC1CCCCC1)Nc1ccc(Cl)cc1 1.58%
O=C(CNC1CCCC1)Nc1ccc(S(=O)(=O)N2CCCCC2)cc1 3.94%
O=C(CSCc1ccc(Cl)cc1)Nc1ccc2c(c1)OCCO2 5.15%
CCC(=O)Nc1ccc(NC(=O)CSc2nnnn2CC)cc1C 6.52%
CCOC(=O)COc1ccc(S(=O)(=O)N2CCN(c3ccccc3)CC2)cc1 8.59%
O=C(CSc1nnc(-c2ccccc2)c(-c2ccccc2)n1)Nc1ccc(Br)cn1 4.25%
Cn1c(=O)[nH]c(=O)c2c1nc(Br)n2C/C=N/Nc1ccccc1 3.62%
COc1ccc(N(CC(=O)Nc2ccc3c(c2)OCCO3)S(=O)(=O)c2cccnc2)cc1 -11.8%
CC(=O)c1ccc(S(=O)(=O)NCCC(=O)NCCc2c[nH]c3ccccc23)cc1 3.35%
CCCCOC(=O)C1=C(C)Nc2ncnn2C1c1ccc(OC)c(OC)c1OC (stereo not drawn) 0.42%
O=C(CN1CCCCC1)Nc1ccccc1 -4.92%
COc1ccc(N2CCN(Cc3cc4c(cc3Br)OCCO4)CC2)cc1 4.68%
O=C(CNCC1CCCO1)Nc1ccccc1N1CCOCC1 (stereo not drawn) 22%
O=C(CNC1CCCCCC1)Nc1ccccc1N1CCCCC1 8.73%
COc1ccccc1N1CCN(Cc2cc3c(cc2Br)OCCO3)CC1 2.26%
O=C(CN1CCCCCC1)Nc1ccc(Br)cc1 5.51%
Cc1ccc(NC(=O)c2cnccn2)cc1S(=O)(=O)N1CCCCCC1 6.35%
COc1ccc(-c2nc(NC3=NCCCCC3)sc2C)cc1 6.19%
CCCNC(=O)c1onc(CSc2ccc(Cl)cc2)c1C(=O)NCC1CC1 7.59%
COC(=O)c1ccc(NC(=O)c2cn(-c3ccccc3)nc2-c2ccncc2)cc1 -0.99%
CN(C)c1ccc2c3c(ccc(N(C)C)c13)COC2 -1.08%
CC(C)(C)N=Cc1cc(-c2ccccc2)sc1O 7.65%
CN=Cc1nc(-c2ccccc2)oc1O 10.2%
CCCn1c(N2CCN(C(=O)N3CCCCC3)CC2)nc2ccccc21 -9.24%
C#CCOCCOCCOCCNc1nc(N2CCN(C(=O)C([C@@H](C)O)n3cc([C@@H](N)CCCCN)nn3)CC2)nc(N2CCN(C(=O)C([C@@H](C)O)n3cc([C@@H](N)CCCCN)nn3)CC2)n1 (stereo partly drawn) 27.4%
C#CCOCCOCCOCCNc1nc(N2CCN(C(=O)CCCCCCCCCCNC(=O)[C@@H](CCSC)n3cc(CCO)nn3)CC2)nc(N2CCN(C(=O)CCCCCCCCCCNC(=O)[C@H](CCC(=O)O)n3cc(CCCCCN)nn3)CC2)n1 8.01%
C#CCOCCOCCOCCNc1nc(N2CCN(C(=O)CCCCCCCCCCNC(=O)[C@@H](CCSC)n3cc(CCO)nn3)CC2)nc(N2CCN(C(=O)CCCCCCCCCCNC(=O)[C@H](CCSC)n3cc(CCO)nn3)CC2)n1 -2.72%
C#CCOCCOCCOCCNc1nc(N2CCN(C(=O)[C@H](CCC(=O)O)n3cc(CN)nn3)CC2)nc(N2CCN(C(=O)[C@H](CCCCN)n3cc([C@@H](N)CC(N)=O)nn3)CC2)n1 8.54%
C#CCOCCOCCOCCNc1nc(N2CCN(C(=O)[C@H](CCCCN)n3cc(CN)nn3)CC2)nc(N2CCN(C(=O)[C@H](CCC(=O)O)n3cc(CN)nn3)CC2)n1 10.3%
C#CCOCCOCCOCCNc1nc(N2CCOCC2)nc(N2CCN(C(=O)[C@H](CCCCN)n3cc(CN)nn3)CC2)n1 20.9%
C#CCOCCOCCOCCNc1nc(N2CCN(C(=O)[C@H](CCC(=O)O)n3cc([C@@H](N)CCCCN)nn3)CC2)nc(N2CCN(C(=O)[C@H](CCC(=O)O)n3cc([C@@H](N)CCCCN)nn3)CC2)n1 3.63%
C#CCOCCOCCOCCNc1nc(N2CCN(C(=O)C([C@@H](C)O)n3cc([C@@H](N)CCCCN)nn3)CC2)nc(N2CCN(C(=O)[C@H](CCCCN)n3cc([C@@H](N)CC(N)=O)nn3)CC2)n1 (stereo partly drawn) 30.2%
